This is part of a sample that, as a whole, favours compounds with a hit. Of some 83,000 tested, about 20% had one in any assay.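 Cells were grown in 96-well plates and exposed to the test compound at a single concentration for 48 hours; results are reported as percent growth, with values below 10 considered active.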 Values without a mark were called inactive. Calls of active or inactive are those of the source.
Assays:
Test in all cases: NCI-60 one-dose screen, 48 h (100 = growth as untreated, 0 = no growth, -100 = all killed)
Settings in all cases: 10 µM unless noted
DU-145 prostate = tested on: DU-145 prostate
K-562 leukemia = tested on: K-562 leukemia
MALME-3M melanoma = tested on: MALME-3M melanoma
MDA-MB-231 breast = tested on: MDA-MB-231 breast
RXF 393 renal = tested on: RXF 393 renal
SF-268 CNS = tested on: SF-268 CNS
SF-295 CNS = tested on: SF-295 CNS
SF-539 CNS = tested on: SF-539 CNS
UACC-257 melanoma = tested on: UACC-257 melanoma
M14 melanoma = tested on: M14 melanoma
HCT-15 colon = tested on: HCT-15 colon
HT29 colon = tested on: HT29 colon
SNB-75 CNS = tested on: SNB-75 CNS
SNB-19 CNS = tested on: SNB-19 CNS
U251 CNS = tested on: U251 CNS
PC-3 prostate = tested on: PC-3 prostate
SK-MEL-5 melanoma = tested on: SK-MEL-5 melanoma
UACC-62 melanoma = tested on: UACC-62 melanoma
LOX IMVI melanoma = tested on: LOX IMVI melanoma
SK-MEL-28 melanoma = tested on: SK-MEL-28 melanoma

Compound | growth (DU-145 prostate) | growth (K-562 leukemia) | growth (MALME-3M melanoma) | growth (MDA-MB-231 breast) | growth (RXF 393 renal) | growth (SF-268 CNS) | growth (SF-295 CNS) | growth (SF-539 CNS) | growth (UACC-257 melanoma) | growth (M14 melanoma) | growth (HCT-15 colon) | growth (HT29 colon) | growth (SNB-75 CNS) | growth (SNB-19 CNS) | growth (U251 CNS) | growth (PC-3 prostate) [%] | growth (SK-MEL-5 melanoma) | growth (UACC-62 melanoma) | growth (LOX IMVI melanoma) | growth (SK-MEL-28 melanoma)
CN1CCN(c2ccc(Nc3nc(NCCCNS(=O)(=O)c4ccc(Cl)cc4)c4sccc4n3)cc2)CC1 | 30.8% | 12.5% | -88.4% (active) | 9.29% (active) | -76.7% (active) | 5.08% (active) | -68.5% (active) | -85.3% (active) | -80.2% (active) | -60.4% (active) | 6.7% (active) | -69.7% (active) | 19.8% | 39.5% | -11.3% (active) | 51.5 | -91.1% (active) | -30.5% (active) | -84.6% (active) | -71.9% (active)
O=C(CCCCCCNC(=O)C(O)(O)C(F)(F)F)Nc1ncc(-c2ccc(Br)cc2)s1 | 3.81% (active) | 11.8% | 19.9% | 19.7% | -52.8% (active) | 1.89% (active) | -29.3% (active) | 12.1% | 9.48% (active) | 8.94% (active) | 3.85% (active) | 1.78% (active) | 35.9% | 2.52% (active) | -35.4% (active) | 10.5 | -70.3% (active) | -52.1% (active) | -89.7% (active) | 3.46% (active)
C#CCOc1ccc(-c2csc(NC(=O)C=C)n2)cc1NS(=O)(=O)c1cccc2c(N(C)C)cccc12 | 44.6% | 9.26% (active) | 62.5% | 31.7% | -6.3% (active) | 64.7% | 66.8% | 3.55% (active) | 68.6% | 31.9% | -9.26% (active) | 12.6% | 1.15% (active) | 71.2% | 47.7% | 53.6 | 63.6% | 37.1% | -91% (active) | 14.9%
CC(C)[C@H]1c2[nH]c3ccccc3c2C[C@H]2C(=O)N(CCCCCCC(=O)NO)CC(=O)N12 | 92.4% | 60.6% | 31.1% | 92.5% | 87% | 107% | 95.2% | 73.6% | 57.7% | 82.2% | 97.5% | 77.4% | 62.9% | 86.7% | 81% | 86 | 75% | 56.2% | 72.7% | 71.7%
Cc1ccc2c(n1)C(=O)C(Cl)=C(Nc1cccc(C(=O)OC(C)(C)C)c1)C2=O | 94.8% | -18.1% (active) | 127% | 74.4% | 84.3% | 93.4% | 104% | 105% | 72.3% | 96.5% | 47.1% | 114% | 95.7% | 97.6% | 88.5% | 72 | 88.1% | 90.7% | 8.98% (active) | 103%
CCOC(=O)c1c(N)c(C#N)cn1Cc1ccc(Cl)cc1Cl | 93.5% | 24.8% | 85.6% | 43.9% | 63.1% | 80.5% | 80.2% | 73.3% | 92.7% | 72.4% | 48.8% | 80.4% | 47.3% | 68.7% | 64.1% | 71.5 | 78% | 59.8% | 78.8% | 92.6%
O=C(/C=C/c1ccccc1)c1cccc(O)c1 | 105% | 71.6% | 104% | 105% | 92.4% | 104% | 98.3% | 103% | 101% | 95.1% | 89.3% | 110% | 81.8% | 96.1% | 91.2% | 94.2 | 96.9% | 81.1% | 66.1% | 104%
O=c1oc2ccc(-c3ccc(F)cc3F)cc2c(=O)n1-c1ccc(Br)cc1F | 85.2% | 45.4% | 61.5% | 87% | 80.8% | 58.6% | 77.6% | 74.3% | 48.1% | 80.7% | 47.4% | 109% | 73.9% | 71.7% | 64% | 78.9 | 15% | 21.1% | 88.2% | 77.3%
Cc1nc(N)sc1-c1csc(Nc2ccc(C(F)(F)F)cc2)n1 | 35.8% | 22.5% | 10.1% | 20.1% | 18.3% | 49.5% | 7.89% (active) | 27.1% | 37.2% | 28.4% | 7.03% (active) | -27.6% (active) | 56.5% | 47.3% | 53.3% | 36.5 | -43% (active) | 22.2% | 6.07% (active) | 42.1%
CC1(C)CC[C@]23CC[C@]4(C)[C@H](CC[C@@H]5[C@@]6(C)CC[C@H](N)C(C)(C)[C@@H]6CC[C@]54C)[C@H]2[C@H]1OC3 | -25.2% (active) | -31.2% (active) | 109% | 30.1% | 38.1% | 80.9% | 78% | 74.1% | 98.9% | 82.8% | -52.2% (active) | 20.2% | 99.5% | 47.3% | -47.9% (active) | 69.6 | 87.7% | 94.6% | -74.2% (active) | 103%
O=C(CN1CCN(c2cc(=O)[nH]c3ccc(F)cc23)CC1)N(c1ccccc1)c1ccccc1 | 107% | 94.9% | 100% | 98.1% | 103% | 99.8% | 107% | 101% | 106% | 105% | 97.7% | 110% | 71.3% | 93.4% | 107% | 96.5 | 100% | 98% | 101% | 111%
N#Cc1cccc(-c2cc(-c3ccc4c(c3)OCCO4)[nH]n2)c1 | 34.7% | 13.6% | 36.1% | 42% | 32.4% | 61% | 27.1% | 25% | 71.1% | 7.59% (active) | 23.2% | 11.2% | 10.6% | 36.6% | 30.2% | 39.7 | 12.1% | 41.7% | 46% | 55.9%
O=C(Nc1ccc(Cl)c(C(F)(F)F)c1)Nc1ccc2oc(=O)ccc2c1 | 40.5% | 19.1% | 42.6% | 69.3% | 89.2% | 65% | 5.31% (active) | 63.3% | 64.4% | 49.6% | 16.6% | 65.4% | 58.6% | 28.5% | 31.3% | 10.6 | 41.4% | 27.9% | 1.96% (active) | 66.7%
NS(=O)(=O)c1ccc(Nc2nc(Nc3ccccc3)nc(N3N=C(c4ccc(Cl)cc4)CC3c3ccc(Cl)cc3)n2)cc1 (stereo not given) | 50.4% | 32.5% | 42.5% | 54.3% | -3.26% (active) | 59.4% | 56.7% | 58% | 65.8% | 34.6% | 36.6% | 9.63% (active) | 68% | 61.1% | 61.3% | 43 | 51.9% | 97.6% | 12.6% | 47.1%
N#C/C(=C\c1ccc(-c2ccc(Cl)c(Cl)c2)o1)C(=O)Nc1ncc(Cc2ccc(Cl)cc2)s1 | 29.7% | 52.5% | 17.2% | 50% | 66% | 34.7% | 20.4% | 46.7% | 78.2% | 21.6% | 13.5% | 27.9% | 7.13% (active) | 37.8% | 3.74% (active) | 36.7 | 80.4% | 48.6% | -79.8% (active) | 18.2%

Source: PubChem BioAssay (NCI)
